From the supplement of paper PMC10338343
± gives the standard deviation. Over roughly 8,200 sequences, “pre-steady-state target cleavage rate” has its median near 0.024; the highest 2% begin near 1.3. The entries come from a sample that favours the highest values as a whole.

System: MIWI (PIWIL1) piRISC loaded with L1MC piRNA (30 nt)
Assay: pre-steady-state target cleavage rate (min^-1); MIWI and MILI are mouse PIWI proteins and EfPiwi is from a freshwater sponge; tags in brackets are library labels; higher = faster piRNA-guided slicing of the target
Settings: guide: L1MC piRNA 5'p-UAACUAAAUACUAUGCAAGCUGUAGGUCCU
Description: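 Cleave-'n-Seq: a library of target RNAs (target site embedded in constant flanks, ACAGCATTCCGCGTTAGTGATATCCG... 5' flank; DNA-blocked outside the site) at 0.1 nM was incubated with 1 nM active mouse MILI or MIWI piRISC (synthetic 5'-monophosphorylated piRNA guide) with or without 500 nM mouse GTSF1 at 33 °C for 1 min to 16 h. Uncleaved targets were sequenced and normalised to non-target controls, and the pooled three trials were fitted to a burst-and-steady-state model to give the pre-steady-state cleavage rate (min^-1; k3 is constrained to at most 1e-4). Sequence is the target site only; target names encode pairing extent (gX:gY) and contiguous / 1-mismatch / 2-mismatch / bulge geometry. Fits with R² ≤ 0 are excluded.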

[1] = auxiliary factor: 500 nM mouse GTSF1
[2] = auxiliary factor: none (no GTSF1)

Sequence | pre-steady-state target cleavage rate [1] | pre-steady-state target cleavage rate [2]
AGGACCUCAGCUUGCAUAGUAUUUAGUUA | 1.34 ± 0.077 | 0.0984 ± 0.019
UGGACCUACAGCUGGCAUAGUAUUUAGUUA | 1.04 ± 0.044 | 0.0463 ± 0.011
AGGACCUAGAGCUUGCAUAGUUUUUAGUUA | 0.343 ± 0.023 | 0.0238 ± 0.0061
UGGACCUACAGCUUGCAUAGUUAAUAGUAA | 0.0448 ± 0.01 | 
UGGACCUUCAGCUUGCAAAGUAUUUAGUUA | 1.34 ± 0.073 | 0.0368 ± 0.0084
UCCACCUACAGCUUGCAUAGUUUUUACUUA | 0.173 ± 0.03 | 0.0106 ± 0.0026
UCGACCUACAGCUUGCAUAGUAUUUUAGUUA | 1.21 ± 0.053 | 0.0302 ± 0.0073
UCCUGCUACAGCUUGCAUAGUCAUUUAGUUA | 0.0744 ± 0.02 | 0.00362 ± 0.0031
UCCUGGAUCAGCUCUGCAUAGUAUUUAGUUA | 0.985 ± 0.054 | 0.0138 ± 0.0041
AGGAGGUACAGCUUGCAUAGUAUUUAGUUA | 1.5 ± 0.072 | 0.0721 ± 0.011
AGGAUCUACAGCUUGCAUAGUAUUUAGUUA | 1.7 ± 0.059 | 0.105 ± 0.017
UCGACCUACAGCUUGGAUAGUAUUUAGUAA | 0.859 ± 0.043 | 0.0299 ± 0.0054
UCCACCUAUCAGCUUGCAUAGUAUUUAGUUA | 1.01 ± 0.037 | 0.0531 ± 0.011
AGGACCUACAGCUUGCAUAGUAAAAAGUUA | 0.489 ± 0.058 | 0.00574 ± 0.0034
UGGACCAUGAGCUUGCAUAGUAUUUAGUAA | 0.675 ± 0.045 | 0.0285 ± 0.0075
UCCACCUACAGCUUGCAUAGUAUUAAGAAA | 0.351 ± 0.054 | 
UCGACCUACAGCUUCGAUAGUAUUUAGUUA | 0.911 ± 0.058 | 0.00251 ± 0.0018
UCGACCUACGAGCUUGCAUAGUAUUUAGUUA | 0.737 ± 0.077 | 0.0529 ± 0.011
UCCUGGAACAGCUUGCAUAGUAUUUAGAUA | 0.406 ± 0.042 | 0.0172 ± 0.0058
UCCUCAUACAGCUUGCAUAGUAUUUAGUUA | 1.47 ± 0.054 | 0.0664 ± 0.01
UCGAGCUUCAGCUUGCAUAGUAUUUAGUUA | 1.12 ± 0.046 | 0.0555 ± 0.0099

Sequence | pre-steady-state target cleavage rate [1] | pre-steady-state target cleavage rate [2]
UGGUCCUACAGCUUGGAUAGUAUUUAGUUA | 1.22 ± 0.038 | 0.0568 ± 0.0069
UCCUGCUACUGCUUGCAUAGUAUAUAGUUA | 0.226 ± 0.024 | 0.0142 ± 0.0034
AGGACGUACAGCUUGCAUAGUAUUUAGAAA | 0.432 ± 0.06 | 0.0172 ± 0.0052
UCCACCUACACGUUGCAUAGUAUUUUCAAA | 0.22 ± 0.036 | 
AGGACCAACAGCUUGGAUAGUAUUUAGUUA | 1.41 ± 0.059 | 0.0681 ± 0.01
UCGACUUACAGCUUGCAUAGUAUUUAGUUA | 1.56 ± 0.045 | 0.0755 ± 0.013
AGGACCUAUCAGCUUGCAUAGUAUUUAGUUA | 1.25 ± 0.055 | 0.0769 ± 0.013
AGGACCCACAGCUUGCAUAGUAUUUAGUUA | 1.47 ± 0.093 | 0.0682 ± 0.0093
UCCUGGAUGUCGAACCAUUGUAUAUAGUUA | < 0.0001 | 
UGGACCUCAGCUUGCAUAGUAUUUAGUUA | 1.43 ± 0.094 | 0.055 ± 0.011
UCCUGGAACAGCUGGCAUAGUAUUUAGUUA | 0.759 ± 0.038 | 0.0271 ± 0.0057
UCCUGGAUGAGCUUGCAUACUAUUUAGAUA | 0.0538 ± 0.017 | 0.00863 ± 0.0041
AGGACCUACAGCUUGCAUAUUAUUUAGUUA | 1.23 ± 0.074 | 0.0773 ± 0.017
UGGACGAACAGCUUGCAUAGUAUUUAGUUA | 1.17 ± 0.036 | 0.0856 ± 0.015
UCCACCUACAGCUUGCAAUCUAUUUAGUUA | 0.194 ± 0.018 | 
UCCUGGAUGUGCUUGCAUAGUGAUUUAGUUA | 0.00393 ± 0.0038 | 
UCGACUACAGCUUGCAUAGUAUUUAGUUA | 1.3 ± 0.049 | 0.0713 ± 0.012
UGGACCUACAGCUUGGAUAGUAUUUAGUUA | 1.65 ± 0.068 | 0.0735 ± 0.013
UCCACCUAGAGCUAGCAUAGUAUUUAGUUA | 0.339 ± 0.042 | 0.0098 ± 0.0019
UCCACCGUACAGCUUGCAUAGUAUUUAGUUA | 1.18 ± 0.054 | 0.0628 ± 0.012
UCCUGCUACUCGUUGCAUAGUAUUUAGAAA | 0.0557 ± 0.014 | 

Sequence | pre-steady-state target cleavage rate [1] | pre-steady-state target cleavage rate [2]
UCGACAUACAGCUUGCAUAGUAUUUAGUUA | 1.38 ± 0.043 | 0.071 ± 0.012
UCCUGCUACAGCUAGCAUAGAAUUUAGUUA | 0.528 ± 0.048 | 0.0108 ± 0.0032
ACGACCAACAGCUUGCAUAGUAUUUAGUUA | 1.64 ± 0.055 | 0.0972 ± 0.018
UCCUUCUACAGCUUGCAUAGUAUUUAGUUA | 1.02 ± 0.033 | 0.0527 ± 0.0083
UCCACCUACAGCAAGCAUAGUAUUUAGAAA | 0.243 ± 0.035 | 
UCCUGCUCACAGCUUGCAUAGUAUUUAGUUA | 1.37 ± 0.076 | 0.0748 ± 0.014
UGGACCUACAGCUUGUCAUAGUAUUUAGUUA | 0.706 ± 0.1 | 0.00373 ± 0.0033
UCCUGCUACAGCUUGCAUAGUAUUUAGUA | 0.422 ± 0.071 | 0.00464 ± 0.0019
UCCUCCUACAGCUCGCAUAGUAUUUAGUUA | 1.31 ± 0.051 | 0.0488 ± 0.0093
UCCUGCUACAGCUUGCAUAGUAAUUUCAAA | 0.278 ± 0.074 | 
UCGACCAACAGGUUGCAUAGUAUUUAGUUA | 1.16 ± 0.049 | 0.0326 ± 0.006
UCCUGGAUGUGCUUGCAUAGUAUUUAUUA | 0.0179 ± 0.0058 | 
UCCUGGUACAGCUUGCAUAGUAUUUAGAUUA | 0.179 ± 0.046 | 0.0165 ± 0.0061
UCGACCUACAGCUUACAUAGUAUUUAGUUA | 1.59 ± 0.062 | 0.0382 ± 0.0069
UCCACCUACAGCUUGCAUAAUAUUUAGUUA | 0.552 ± 0.049 | 0.0203 ± 0.0032
UCCUGGAACAGCUUGCAUAGUAUUUGGUUA | 0.781 ± 0.041 | 0.0538 ± 0.011
UCGACCUUACAGCUUGCAUAGUAUUUAGUUA | 1.47 ± 0.057 | 0.091 ± 0.02
UGGACCUACAGGAAGCAUAGUAUUUAGUUA | 0.994 ± 0.094 | 0.00926 ± 0.0024
UCCACCAAGAGCUUGCAUAGUAUUUAGUUA | 0.884 ± 0.095 | 0.0363 ± 0.0078
